These results are taken from the supplement of paper PMC6555819.

Common to all, as to experiment: PBM binding z-score (relative to random genomic background probes); higher = stronger binding; sequences stand for … in GC…GCGATTGACAGCGTAGAATGAAGG
The subject of assay [1] is PPARg:RXRa DBDmut IVT, anti-RXR (DBD mutation: RXRa K156A/R161A, NR concentration 270 nM, RXRa partner concentration 90 nM). In outline: (§1)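 On custom Agilent 4×180K arrays, double-stranded probes with 34-nt variable regions carried direct-repeat seeds, single-nucleotide variants, half-site ablations or random human genomic background. Ligand-free nuclear receptor dimers were applied for 1 h, and binding was read with antibodies against each partner (one per run). Binding z-scores come from regression-normalized fluorescence, with the random background probes as reference.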

Assay [2] has as its system PPARg:RXRa IVT, anti-PPARg (NR concentration 270 nM, RXRa partner concentration 90 nM). Put shortly: as §1
For assay [3], the system named is PPARg DBDmut:RXRa IVT, anti-PPARg (DBD mutation: PPARg1 K132A/R137A, NR concentration 270 nM, RXRa partner concentration 90 nM). Put shortly: as §1
Assay [4] deals with PPARg DBDmut IVT, anti-PPARg (DBD mutation: PPARg1 K132A/R137A, NR concentration 270 nM). Put shortly:
as §1

Assay [5] has as its system PPARg homodimer (NR concentration 180 nM). In outline:
as §1

In assay [6] the test system is PXR:RXRa (NR concentration 270 nM, RXRa partner concentration 90 nM). Put shortly: as §1
Assay [7] has as its system PXR homodimer (NR concentration 270 nM). Put shortly: as §1
Assay [8] concerns RARa:RXR (NR concentration 270 nM, RXRa partner concentration 90 nM). Put shortly: as §1
The test system of assay [9] is RARa homodimer (NR concentration 270 nM). Put shortly:
as §1

Assay [10] has as its system RARb:RXRa (NR concentration 270 nM, RXRa partner concentration 90 nM). In outline: as §1
Assay [11] deals with RARb homodimer (NR concentration 270 nM). In outline:
as §1

Assay [12] relates to RARg:RXRa (NR concentration 270 nM, RXRa partner concentration 90 nM). Put shortly:
as §1

Assay [13] concerns RARg homodimer (NR concentration 270 nM). Put shortly:
as §1

Assay [14] deals with RXRa DBDmut IVT, anti-RXR (DBD mutation: RXRa K156A/R161A, NR concentration 90 nM). In outline: as §1
For assay [15], the system named is RXRa homodimer (NR concentration 180 nM). In outline:
as §1

Assay [16] concerns THRa:RXRa (NR concentration 90 nM, RXRa partner concentration 90 nM). Put shortly:
as §1

For assay [17], the system named is THRa homodimer (NR concentration 90 nM). Put shortly:
as §1

Assay [18] deals with VDR homodimer (NR concentration 270 nM). Put shortly: as §1

As to CCTTACGGGTCACTAGGTTATAGCACGACGAGCG, the PBM binding z-score in [1] is 4.54; in assay [2], 5.69; in assay [3], 1.5; in assay [4] it was 0.896; in assay [5], 2.59; in assay [6] it was 2.84. In addition, the PBM binding z-score is -0.213 in assay [7]; 3.7 in [8]; 0.907 in [9]; 3.7 in [10]; 3 in [11]; 4.53 in assay [12]. The PBM binding z-score in [13] was determined as 4.46; in assay [14], 1.22; in assay [15], 4.2; in assay [16], 2.29; in [17], 0.139; in assay [18], 1.24.

As to TAGCCTAGGTCATTCAGGGGCCAGTAAAGAAAGC, the PBM binding z-score came to 1.81 in assay [1]; 3.14 in assay [2]; 0.536 in assay [3]; 0.653 in [4]; 1.04 in assay [5]; 2.39 in assay [6]. Further, the PBM binding z-score is -0.023 in assay [7]; 3.28 in assay [8]; 0.0478 in assay [9]; 3.86 in assay [10]; 3.38 in assay [11]; 6.24 in [12]. Besides, the PBM binding z-score was 4.69 in assay [13]; 1.5 in [14]; 3.27 in [15]; 3.63 in [16]; 0.491 in assay [17]; 1.24 in assay [18].

Regarding TGTCAAAGTTCAAAGCTAACGTAAGTATCCACAC, the PBM binding z-score came out at 0.771 in [1]; 3.82 in assay [2]; 1.34 in [3]; 1.18 in assay [4]; 2.01 in [5]; 4.29 in assay [6]. The PBM binding z-score in assay [7] stood at 3.01; in assay [8], 3.5; in [9] it was 1.14; in assay [10] it was 5.04; in assay [11], 3.48; in assay [12] it was 5.47. In addition, the PBM binding z-score in [13] is 5.72; in assay [14], 4.37; in assay [15], 4.59; in assay [16] it was 1.76; in assay [17], -0.21; in assay [18], 3.56.

As to ACTATTAGTTGAGGCGAGGGCAACCGATAGGTTG, the PBM binding z-score is 0.169 in assay [1]; 0.559 in [2]; 0.713 in assay [3]; 0.82 in [4]; 0.794 in assay [5]; 0.918 in assay [6]. Moreover, the PBM binding z-score in assay [7] came out at 0.305; in assay [8], 0.644; in [9], 0.393; in assay [10], 1.4; in assay [11], 1.3; in [12], 0.575. Moreover, the PBM binding z-score was 0.748 in assay [13]; 0.263 in assay [14]; 0.386 in assay [15]; 2.43 in assay [16]; 0.721 in assay [17]; 0.813 in [18].

As to AGAATCAGGTTACCAAAGATCAGGGAAACGCTTG, the PBM binding z-score in assay [1] turned out to be 3.77; in assay [2] it was 3.08; in [3], 0.88; in assay [4], 1.06; in [5] it was 0.0981; in [6], 0.0669. Moreover, the PBM binding z-score in assay [7] was -0.0157; in [8] it was 0.359; in assay [9], -0.131; in assay [10], 1.08; in assay [11], 0.374; in [12], 0.744. For the same sequence, the PBM binding z-score in [13] was 0.974; in [14], 0.0556; in assay [15], 0.775; in assay [16], 1.36; in assay [17], 0.124; in assay [18] it was -0.469.

In the case of CGAACTAGGTGAAGGACAGTGAATCTCCGCACGC, the PBM binding z-score in assay [1] is 7.22; in assay [2], 6.69; in assay [3], 0.351; in assay [4], 1.02; in assay [5], -0.373; in assay [6], -0.343. In addition, the PBM binding z-score in assay [7] is -0.341; in assay [8] it was -0.0643; in assay [9], -0.232; in assay [10], 0.792; in assay [11], 0.454; in assay [12] it was 0.04. Further, the PBM binding z-score in [13] is 0.23; in [14], -0.281; in assay [15], 0.265; in [16], 0.232; in assay [17], -0.201; in [18] it was -0.373.

With CATACAGGGTCAGCTAGGCCAGGGTAGGGACGGC, the PBM binding z-score was 0.462 in [1]; 2.48 in [2]; 0.368 in assay [3]; 0.335 in [4]; 1.37 in [5]; 2.18 in assay [6]. The PBM binding z-score was -0.00796 in assay [7]; 3.16 in assay [8]; 0.91 in assay [9]; 4.02 in assay [10]; 3.59 in assay [11]; 4.48 in assay [12]. Besides, the PBM binding z-score in assay [13] worked out at 5.13; in [14], 0.607; in assay [15], 4.42; in [16], 3.28; in assay [17], 1.26; in [18], 1.47.

For GCTCGGACGACAAGGTCAGAGCTTTGTCCGTAGA, the PBM binding z-score is -0.353 in assay [1]; -0.175 in [2]; -1.38 in assay [3]; -1.46 in assay [4]; 0.248 in [5]; 1.73 in assay [6]. Moreover, the PBM binding z-score in assay [7] was -0.194; in [8], 2.24; in [9], -0.933; in assay [10], 2.84; in assay [11] it was 2.73; in assay [12], 2.72. Also, the PBM binding z-score in [13] amounted to 3.07; in assay [14] it was 0.365; in [15] it was 2.23; in assay [16] it was 2.54; in [17], 0.94; in [18] it was 0.617.
